This note sets out measurements from PubChem BioAssay AID686978 (National Center for Advancing Translational Sciences (NCATS), 2013).

Hit rate of the full screen: of about 420,000 compounds, about 64,000 (15%) were called active. Inconclusive results (about 27%) are left out. Only a sample is shown. Values without a mark were called inactive. The call rests on the fitted dose curve; in most records, active means well fitted inhibition curve with a large enough effect; inconclusive means small, poorly fitted or top-dose-only effect; inactive means flat fitted curve, though single readings scatter.
On the % scale 0 is the no-effect control and ±100 the full control effect; potency means the concentration at half of the fitted maximal effect.

The nature of the assay: qHTS for Inhibitors of human tyrosyl-DNA phosphodiesterase 1 (TDP1): qHTS in cells in absence of CPT. Further: nearly all actives have a fitted effect of over 55% in size. The settings on record: DT40 Tdp1-/- hTDP1 cells, no CPT, ATP luminescence, 48 h; activity change, negative = growth inhibition: at 46.2 µM (top of the series). The gist of the method:
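Camptothecin absent (DMSO only). Human TDP1-complemented DT40 knockout cells, 400 cells/well, 37 °C for minimum 48 hr; ATP measured via CellTiter-Glo, 30 min dark incubation, luminescence.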
For orientation: Quantitative high-throughput screening tests each substance at several concentrations.
Consider `CSc1ncccc1C(=O)Nc1ccc2c(c1)OCO2`, for which the “activity change, negative = growth inhibition” value was -15.9%.

Regarding `CCOC(=O)c1c(S(=O)(=O)Nc2ccc(CN3CCC(C)CC3)cc2)c(C)n(C)c1C`, the “activity change, negative = growth inhibition” value was 6.68%.

`COc1ccc(CC(=O)N2N=C(C)CC2(O)C(F)(F)F)cc1` (configuration not stated): the Potency was 3.26 µM (active).

On to `CCOC(=O)c1cnc(SCC(=O)NCc2ccco2)nc1N`, for which the “activity change, negative = growth inhibition” value is -5.27%.

`COC(=O)c1ccccc1NC(=O)CSc1ccccn1`: the “activity change, negative = growth inhibition” value was -10.7%.

Consider `CCCCN(C)CCCNC(=O)CN1N=C(c2ccc(OC)cc2)CCC1=O`, for which the “activity change, negative = growth inhibition” value was -10%.

With `C=CCC(CC=C)(C(N)=O)c1ccccc1`, the “activity change, negative = growth inhibition” value is -0.515%.

`Cc1nn(CC(=O)Nc2ccc(C#N)cc2)c(C)c1[N+](=O)[O-]`: the “activity change, negative = growth inhibition” value is -29.6%.

Turning to `COCc1c(C(=O)OCC(=O)Nc2ccc(OC(F)F)cc2)oc2ccccc12`, the “activity change, negative = growth inhibition” value was -2.1%.

As for `Cc1oc2cc(Br)c(O)c(Br)c2c1C(=O)c1ccccc1`, the “activity change, negative = growth inhibition” value was 0.0436%.

In the case of `COc1cc2c(=O)n(C)c3ccccc3c2cc1OC`, the Potency is 11.6 µM (active).

On to `CCOC(=O)c1c(-c2ccccc2)oc2cc(Br)c(O)cc12`, for which the “activity change, negative = growth inhibition” value is -13.2%.

On to `Nc1nc(COC(=O)CCC(=O)c2ccc(Cl)cc2)nc(Nc2ccccc2)n1`, for which the “activity change, negative = growth inhibition” value was -23%.

With `Cn1c(CCC(=O)Nc2ccccc2F)nnc1SCC(=O)Nc1ccccc1Cl`, the “activity change, negative = growth inhibition” value is -3.12%.

Turning to `O=C(c1ccc(Cl)cc1)N1N=C(c2ccccn2)CC1(O)C(F)(F)F` (configuration not stated), the Potency was 14.6 µM (active).

With `Cc1cc(C)c(NC(=O)CSc2nc3nccnc3c(=O)n2CCc2c[nH]c3ccccc23)c(C)c1`, the “activity change, negative = growth inhibition” value is 0.0247%.

`CCOc1ccccc1CNC(=O)C1CCCN(S(=O)(=O)c2ccc3c(ccn3C)c2)C1` (configuration not stated): the Potency is 16.4 µM (active).

Regarding `O=C(CSc1nc2nccnc2c(=O)n1Cc1cccs1)Nc1ccccc1F`, the “activity change, negative = growth inhibition” value is -23.8%.

For `Cc1cc(C)cc(NC(=O)Cn2c(=O)c3ccccc3n3nncc23)c1`, the “activity change, negative = growth inhibition” value is 8.04%.

Consider `Cc1cccc(C)c1NC(=O)CSc1nc2c([nH]1)c(=O)n(C)c(=O)n2C`, for which the “activity change, negative = growth inhibition” value is -17.3%.

Turning to `CCc1c(O)nc(SCC(=O)Nc2ccccc2)n(C(C)CC)c1=O` (configuration not stated), the “activity change, negative = growth inhibition” value was -22.4%.

For the molecule `CCCNCc1cc(OCC)c(OCC(=O)Nc2ccccc2)cc1Br`, the “activity change, negative = growth inhibition” value is -14.8%.

For `CN(C)C(=O)c1cc(Br)ccc1Cl`, the “activity change, negative = growth inhibition” value was -9.43%.

For the molecule `O=C(c1ccncc1)c1ccc([N+](=O)[O-])cc1`, the “activity change, negative = growth inhibition” value was -16.7%.

For `Fc1ccc(Br)cc1/C=N/n1cnnc1`, the “activity change, negative = growth inhibition” value is -11.2%.

As for `CCN1CCCC1CNC(=O)Cn1cnc2ccc(S(=O)(=O)N3CCC(C)CC3)cc2c1=O` (configuration not stated), the “activity change, negative = growth inhibition” value is 14.1%.

`O=C(Nc1ccon1)c1cccc(Cl)c1`: the “activity change, negative = growth inhibition” value is 3.62%.

On to `Nc1ccc(-c2nnc(-c3ccccc3)o2)cc1`, for which the “activity change, negative = growth inhibition” value is -8.88%.

Take `COc1ccc(N2CC(C(=O)N[C@@H](C)C(=O)N3CCCCC3)CC2=O)cc1` (some centres not stated): the “activity change, negative = growth inhibition” value is 19.1%.

In the case of `CCc1nc2ccc(C(=O)NC3CCN(Cc4ccccc4)CC3)cn2c1N(C)CCN1CCOCC1`, the “activity change, negative = growth inhibition” value is -24.4%.

`COc1ccc2oc(=O)cc(-c3cc4ccccc4o3)c2c1`: the “activity change, negative = growth inhibition” value was -16.8%.

Consider `Fc1ccc2nc(-c3ccccc3)nc(SCc3nnc(-c4ccccc4)o3)c2c1`, for which the Potency was 23.1 µM (active).

Take `COc1cc(C(=O)N2C(=O)c3cccc(N)c3C2=O)cc(OC)c1OC`: the “activity change, negative = growth inhibition” value is 8.82%.

As to `CSc1sc(C)cc1C1C(C#N)=C(N)N(c2cccnc2)C2=C1C(=O)CCC2` (configuration not stated), the Potency was 11.6 µM (active).

For `Cc1cc(O)c(C(c2ccccc2)N2CCN(c3ccccc3F)CC2)c(=O)n1Cc1ccco1` (configuration not stated), the “activity change, negative = growth inhibition” value was 1.79%.

In the case of `CN(c1ccccc1)S(=O)(=O)c1ccc(Cl)c(C(=O)NCCc2c[nH]c3ccccc23)c1`, the Potency was 8.2 µM (active).

With `NS(=O)(=O)c1ccc(CCNC(=O)c2nc(CS(=O)(=O)c3ccc(Cl)cc3)no2)cc1`, the “activity change, negative = growth inhibition” value is 2.72%.

As to `Cc1cccc(NC(=O)CN2CCN(CC(=O)NCC3(N4CCCCC4)CCCCC3)CC2)c1C`, the “activity change, negative = growth inhibition” value is -21%.

Take `O=C(Cc1ccsc1)N1CCN(S(=O)(=O)c2cc(C(F)(F)F)cc(C(F)(F)F)c2)CC1`: the “activity change, negative = growth inhibition” value is -13.1%.

For `Cc1ccc2c(c1)N(CC(=O)N1CCC(O)CC1)C(=O)CO2`, the “activity change, negative = growth inhibition” value was 8.57%.

Take `CCC(=O)Nc1c(C(=O)N2CCN(c3ccc(F)cc3)CC2)oc2ccccc12`: the Potency was 25.9 µM (active).

Turning to `O=c1c2ccccc2cnn1Cc1n[nH]c(=S)n1-c1ccccc1F`, the “activity change, negative = growth inhibition” value is -6.52%.

In the case of `COc1ccc(Br)cc1C(=O)Nc1cccc(C)c1C`, the “activity change, negative = growth inhibition” value was -22.7%.

For the molecule `CN1CCN(C(CNC(=O)c2ccccc2F)c2ccc3c(c2)OCO3)CC1` (configuration not stated), the “activity change, negative = growth inhibition” value was 3.73%.

In the case of `Cc1ccc(S(=O)(=O)N(C)CC(=O)OCC(=O)Nc2ccccc2)cc1`, the “activity change, negative = growth inhibition” value is 35.2%.

As for `Cc1ccc(-n2c3nc(=O)[nH]c(=O)c-3cc3c(Cl)cccc32)cc1`, the Potency was 0.731 µM (active).

Consider `Fc1ccc(COc2cccc(-c3n[nH]c(=S)o3)c2)cc1`, for which the “activity change, negative = growth inhibition” value was 1.3%.

Take `COc1ccc(OC)c(Cc2nnc(CCC(=O)NC3CCCC3)o2)c1`: the “activity change, negative = growth inhibition” value is 3.2%.

On to `Oc1ccc(/C=N/Nc2ccc(C(F)(F)F)cn2)cc1O`, for which the Potency was 2.59 µM (active).

Consider `CCCNC(=O)C1(C)CCCN(Cc2cccc(C(F)(F)F)c2)C1` (configuration not stated), for which the Potency was 25.9 µM (active).

For the molecule `CN1CCN(C2=NCCO2)CC1`, the “activity change, negative = growth inhibition” value was -3.09%.

For the molecule `CCCCc1ccc(S(=O)(=O)NC(=O)C2(C)CCN2C(=O)c2c(C)noc2C)cc1` (configuration not stated), the “activity change, negative = growth inhibition” value was -11.2%.
